SW480 rereplic – A quantitative high throughput screen for small molecules that induce DNA re-replication in SW480 colon adenocarcinoma cells | Potency, µM (series often up to 46.1 µM), for the others: at the highest dose re-replication activation, hits mostly activators | 340,000 tested, 1.8% active | SW480 DNA re-replication, Hoechst DNA content imaging, 48 h; note: potency is the fitted concentration of half-maximal effect; % of control where 0% means no effect; nearly all actives have a fitted effect of over 55% in size
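Quantitative HTS format with DMSO vehicle controls; 48 hr drug incubation at 37 C, then 40 min Hoechst staining and scanning imager measurement at 405 nm excitation.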
MCF10A rerep – A quantitative high throughput screen for small molecules that induce DNA re-replication in MCF 10a normal breast cells | Potency, µM (series often up to 46.1 µM), inactives show at the top dose activity, positive = re-replication, actives largely listed as activators | MCF 10A DNA re-replication, Hoechst nuclear intensity, 48 h | AID 624296, 2012 | 350,000 tested, 2.9% active; note: potency is the fitted concentration of half-maximal effect; % of control where 0% means no effect; nearly all actives have a fitted effect of over 50% in size
uPA generation – qHTS for Inhibitors of Cell Surface uPA Generation; cell surface uPA generation assay, qHTS; Potency, µM (titrated, usually from 38.3 µM), inactives show top-dose activity change, negative = inhibition, usual class: inhibitors; 330,000 tested, 0.31% active; AID 540303, 2011; active = well fitted inhibition curve with a large enough effect; inconclusive = small, poorly fitted or top-dose-only effect; inactive = no such curve, though single readings can be large or run the other way; tested in mouse RAW 264.7 cells; note: potency is the fitted concentration of half-maximal effect; % is set by controls: 0 for no effect and ±100 for the full control effect; nearly all actives have a fitted effect of over 55% in size
Giardia kill – Small Molecules that selectively kill Giardia lamblia: qHTS; Giardia lamblia trophozoite viability; activity change, % at 7.66 µM, hits read low; 340,000 tested, 0.15% active; in the data active = activity change below about -80%; inconclusive = between about -30% and that limit;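 note: parasites exposed to compound for two days anaerobically before the ATP read; % is set by controls: 0 for no effect and ±100 for the full control effect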
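Media and compound were dispensed first, then trophozoites at 100 cells/well; plates sat 48 hrs at 37 deg C without oxygen before ATP luminescence reagent was added and read after 15-30 min at room temperature.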
* hit, by the source's call; ? = inconclusive; · = no result given; [ ] = another dose, or the depositor's remark. Only some compounds are listed: those with a hit (about 4.3% of all), similar ones and a draw of the others. Unless noted, calls come from the whole dose curve; as a rule, active = well fitted activation curve with a large enough effect; inconclusive = small, poorly fitted or top-dose-only effect; inactive = no such curve, though single readings can be large or run the other way.

SMILES	SW480 rereplic	MCF10A rerep	uPA generation	Giardia kill
Cn1ncc([N+](=O)[O-])c1C(=O)n1nnc2ccccc21	7%	?	1%	-2
CC1=C(C(=O)Nc2cc(C(=O)N3CCN(c4cccc(C)c4C)CC3)ccc2C)SCCO1	-2%	16%	-9%	-13
COc1ccc(S(=O)(=O)Oc2cccc(/C=N/N=C3/NC(=O)C(CC(=O)O)S3)c2)cc1 (configuration not stated)	6.5µM*	-17%	-2%	-8
CCCn1c(N)c(C(=O)CSc2nnc(C3CC3)n2C2CC2)c(=O)[nH]c1=O	0%	1%	3%	9
CCc1ccc2nc(NC(=O)c3cc(C)on3)sc2c1	6.5µM*	6.5µM*	-13%	-2
Cc1cc(-c2ccccc2)nc(SCC(=O)c2cccc([N+](=O)[O-])c2)n1	16µM*	?	-6%	-12
COC(=O)c1[nH]c2cc(OC)c(OC)cc2c1NC(=O)CN1C[C@H]2C[C@@H](C1)c1cccc(=O)n1C2	-34%	4%	4%	-10
OC(COc1ccc(OCc2ccccc2)cc1)CN1CCCCC1 (configuration not stated)	2%	3%	-9%	-8
Cc1ccc(CSc2nc3c(c(N(C)C)n2)CCCC3)cc1	15µM*	13µM*	1%	17
O=C(Nc1ccc(N2CCOCC2)cc1)Nc1ccc2nc(-c3ccco3)c(-c3ccco3)nc2c1	18%	9.2µM*	·	7
Cc1ccc(-c2ccc(/C=N/NC(N)=S)o2)cc1	-14%	?	-1%	3
CN(C)CCC(=O)N1c2ccccc2Sc2ccc(Cl)cc21	?	?	-10%	-10
Cc1noc(NS(=O)(=O)c2ccc(NC(=O)CSc3nc4c(cc3C#N)CCCC4)cc2)c1C	2%	23µM*	5%	-22
COc1ccc(-n2nc(C(=O)NCC(=O)Nc3cccc(Cl)c3)c3ccccc3c2=O)cc1OC	12%	21%	-2%	-1
Cc1ccc(C(=O)NC2CC2)cc1S(=O)(=O)N1CCOCC1	-5%	-7%	4%	11
COc1ccccc1C1=CC(=O)CC(C)(C)C1=O	5%	-1%	8%	-4
CCOC(=O)c1cc2c(=O)n3ccccc3nc2n(CC2CCCO2)c1=NC(C)=O (configuration not stated)	?	?	-3%	4
CNc1sc(C(=O)c2ccc(F)cc2)c(N)c1-c1nc2ccccc2s1	5.2µM*	16µM*	·	5
O=C(OCC1OC(OC(=O)c2cc(O)c(O)c(OC(=O)c3cc(O)c(O)c(O)c3)c2)[C@@H](OC(=O)c2cc(O)c(O)c(OC(=O)c3cc(O)c(O)c(O)c3)c2)C(OC(=O)c2cc(O)c(O)c(OC(=O)c3cc(O)c(O)c(O)c3)c2)C1OC(=O)c1cc(O)c(O)c(OC(=O)c2cc(O)c(O)c(O)c2)c1)c1cc(O)c(O)c(OC(=O)c2cc(O)c(O)c(O)c2)c1 (some centres not stated)	-15%	-11%	·	·
COc1ccc(-n2cc(CN(C)C(C)c3ccncn3)c(-c3cccc(F)c3)n2)cc1 (configuration not stated)	7%	13µM*	7%	9
Cc1occc1C(=O)N/N=C/c1c(O)ccc2ccccc12	0.52µM*	?	-13%	-7
CN[C@H](C)CCC=C(C)C	3%	24µM*	·	·
Nc1c(N=Nc2ccccc2F)c(=O)[nH]n1-c1ccccc1	-2%[9.22 µM]	12%	3%	-19
CC(=Nc1ccccc1)C1=C(O)C(CC(C)C)NC1=O (configuration not stated)	-1%	5%	5%	14
Cc1ccc(C(=O)N2CCC3CC2c2cc(-c4ccc5c(c4)OCO5)ccc23)cc1 (configuration not stated)	-44%[9.22 µM]	?	0%	-4
SMILES	SW480 rereplic	MCF10A rerep	uPA generation	Giardia kill
CCOc1ccccc1N=NC1C(=O)N(C(N)=S)N=C1C (configuration not stated)	?	2%	?	-14
O=C(Nc1ccc(S(=O)(=O)NC2=NCCCCC2)cc1)c1ccc(Cl)c([N+](=O)[O-])c1	3%	21µM*	-65%	17
COc1cc(/C=C/c2ccc3cccc(O)c3n2)cc(Cl)c1OC	4.6µM*	15µM*	-10%	6
CC(=O)OCC(=O)C1(O)CCC2C3CCC4C(OC(C)=O)C(=O)CCC4(C)C3C(=O)CC21C (configuration not stated)	-13%	2%	-2%	8
Cc1ccccc1OCC(=O)Nc1ccccc1C(=O)NC1CC1	-5%	9%	2%	7
C/C(=N\NC(=O)c1c(Cl)cnn1C)c1cccnc1	-5%	0%	-18%	2
CC1CCc2nc(NC(=O)CN3CCN(c4ccccc4)CC3)sc2C1 (configuration not stated)	-4%	7%	1%	3
NC(=O)C1CCN(C(=O)C(Cc2ccccc2)NC(=O)c2ccccc2)CC1 (configuration not stated)	21µM*	27%	-28%	12
COc1cc([C@@H]2C[C@H]3CN(c4ccccc4)C(=O)[C@]34CCCN24)cc(OC)c1OC	-3%	18µM*	-15%	-5
CCOc1cc(-c2cc(-c3ccc(C)cc3)nc(N)c2C#N)ccc1O	16µM*	21µM*	·	1
COc1ccc(/C=C/c2ccc3cccc(O)c3n2)c(OC)c1OC	?	1.6µM*	-4%	9
CC(=O)N/C(=C\c1ccccc1)C(=O)OCC(=O)Nc1cc(S(=O)(=O)N(C)C)ccc1C	-6%	0%	-13%	23
Cc1cc(C)n(CC(=O)NC2C(=O)N3C(C(=O)O)=C(CSc4nnc(C)s4)CSC23)n1 (configuration not stated)	-6%	0.73µM*	24%	-28
Cn1c(=O)cc2c3c(c(N4CCCCC4)ccc31)C(=O)c1ccccc1-2	?	25%	5%	-17
CC(=NNc1nc2ccccc2o1)c1ncccn1	?	?	-8%	-1
O=c1[nH]c2ccccc2nc1/C=C/c1ccccc1	?	3.7µM*	-10%	?
COc1cc2c(C#N)c(N3CCN(c4ccccc4OC)CC3)nc(N)c2c(N)n1	?	10µM*	-15%	6
Cc1ccc(O)c(NC(=S)NC(=O)/C=C/c2ccco2)c1	16µM*	11%	-14%	-9
COc1ccc(-n2c(C)cc(C(=O)CN3C(=O)C(=O)N(Cc4ccccc4)C3=O)c2C)cc1	8%	5.8µM*	?	-14
Cn1c(=O)c(NC2CCCCC2)c2c3c(cccc31)C(=O)c1ccccc1-2	23µM*	3.7µM*	8%	9
Cc1cccc(NC(=O)CC(=O)Nc2cccc(C)c2)c1	-1%	-21%	-9%	-4
Cc1ccn2cc(C34CC5CC(CC(C5)C3)C4)nc2c1	21µM*	?	-4%	-11
CCCCCOc1ccc(Br)cc1/C(C)=N/NC1=NCCN1	3.3µM*	3.3µM*	-17%	-11
COc1ccccc1N1CCN(C(=O)c2c(-c3c(F)cccc3Cl)noc2C)CC1	?	?	-8%	10
O=C(Cc1ccccc1F)Nc1cc(S(=O)(=O)N2CCOCC2)ccc1N1CCCC1	8%	?	2%	6
SMILES	SW480 rereplic	MCF10A rerep	uPA generation	Giardia kill
Cc1ccc(-c2nc(N/N=C/c3ccccc3[N+](=O)[O-])c3ccccc3n2)cc1	7.3µM*	13µM*	·	?
Cc1cc(C)n2nc(C(=O)OCC(=O)Nc3ccc(F)cc3F)nc2n1	-2%	9%	4%	4
CCCn1c(=O)c2c(C(=O)OCC)cc(-c3ccco3)nc2n(CCC)c1=O	-8%	12µM*	·	-13
Cc1ccccc1OCC(=O)Nc1ccc2c(c1)Cc1ccccc1-2	5%	0%	·	-17
COc1ccc(NC(=O)CCN2CCN(S(=O)(=O)c3cc(Cl)ccc3Cl)CC2)cc1	12%	-25%	-1%	-12
Cc1ccc2[nH]c(-c3cccc(F)c3)cc(=O)c2c1	0.82µM*	1.2µM*	?	0
O=C(/C=C/c1cccc([N+](=O)[O-])c1)c1cccs1	5.8µM*	3.3µM*	-12%	-23
